Bioassay records as filed in PubChem.
PrPC TRFRET: inhibitors of human cell surface prion protein PrPC, primary screen, cell-based, TR-FRET; 0.43% of 370,000 active; TR-FRET read-out; inhibition, % at 13.8 µM; Major prion protein (Homo sapiens), P04156; in the data active = inhibition above about 24%; note: 0% = median of the test wells and 100% = reference compound wells
PrP UTR inh: inhibition of PrP 5' UTR reporter expression. AID 488862, 2010. 0.35% of 340,000 active. cell-based PrP 5' UTR mRNA reporter, plate reader. inhibition, % (concentration not given with the values); in the data active = inhibition above about 52%; note: 0 = median of the neutral control wells
SARS 3CLpro inh: SARS-CoV 3CLpro protease inhibitors, primary screen, biochemical, quenched FRET | inhibition, % at 6 µM | recombinant SARS-CoV 3CLpro, quenched FRET peptide cleavage | 0.14% of 290,000 active | AID 1706, 2009; in the data active = inhibition above about 12%
BJeLR viability: MLPCN primary cell-based screen for lethality selective to Ras in HRASV12 cells | BJeLR (HRASV12) viability, CellTiter-Glo ATP luminescence, 48 h | inhibition, % (no concentration beside the values) | 0.17% of 300,000 active | AID 1554, 2009; in the data active = inhibition above about 50%; inconclusive = no clear call, values can overlap the other calls
RecA intein inh: Mtb RecA intein splicing inhibitors, primary screen, biochemical, fluorescence, HTS. 0.75% of 290,000 active. cell-free RecA intein splicing. inhibition, % (test concentration not listed). AID 2221, 2009; in the data active = inhibition above about 30%; inconclusive = no clear call, values can overlap the other calls;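 note: 0% = vehicle wells and 100% = reference inhibitor control wells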
Target sequence (P9WHJ3 whole entry, looked up): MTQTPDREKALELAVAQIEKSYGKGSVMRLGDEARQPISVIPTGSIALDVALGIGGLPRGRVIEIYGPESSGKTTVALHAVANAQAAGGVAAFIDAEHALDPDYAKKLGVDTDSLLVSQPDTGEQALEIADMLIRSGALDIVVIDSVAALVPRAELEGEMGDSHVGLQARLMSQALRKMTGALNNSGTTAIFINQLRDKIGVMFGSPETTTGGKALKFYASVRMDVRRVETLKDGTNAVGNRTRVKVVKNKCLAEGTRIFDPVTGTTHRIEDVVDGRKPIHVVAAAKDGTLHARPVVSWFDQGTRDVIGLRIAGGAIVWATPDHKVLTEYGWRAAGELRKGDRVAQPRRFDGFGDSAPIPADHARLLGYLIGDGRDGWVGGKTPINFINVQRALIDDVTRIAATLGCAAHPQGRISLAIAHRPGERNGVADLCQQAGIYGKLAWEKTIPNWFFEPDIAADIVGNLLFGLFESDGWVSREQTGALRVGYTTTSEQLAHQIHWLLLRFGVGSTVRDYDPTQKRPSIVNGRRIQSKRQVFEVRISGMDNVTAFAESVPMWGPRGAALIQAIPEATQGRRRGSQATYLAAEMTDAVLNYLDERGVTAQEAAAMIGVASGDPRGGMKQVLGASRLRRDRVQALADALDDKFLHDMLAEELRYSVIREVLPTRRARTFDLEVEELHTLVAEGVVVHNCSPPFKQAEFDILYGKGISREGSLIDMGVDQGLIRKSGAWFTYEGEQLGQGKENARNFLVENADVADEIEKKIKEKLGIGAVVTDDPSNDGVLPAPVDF
Mtb hypoxia rep: PubChem AID 1159583 | M. tuberculosis hypoxia-regulated fluorescent reporter, fluorescence | fluorescence inhibition, % (test concentration not listed) | 0.1% of 300,000 active; in the data active = fluorescence inhibition mostly above about 23%, no sharp cut-off; inactive = mostly below about 17%
PrP 5UTR single: prion 5' UTR mRNA inhibition, cherry-pick retest; shares compounds with PrP UTR inh; cell-based prion protein 5' UTR reporter, plate reader; inhibition, % at 2.5 µM; 48% of 1,100 active; AID 504592, 2011; in the data active = inhibition above about 54%; inconclusive = no clear call, values can overlap the other calls
* = called active by the depositor; u = inconclusive; x = no result given. Most compounds without a hit are left out; they make up all but 1.4% or so of the library.

SMILES | PrPC TRFRET | PrP UTR inh | SARS 3CLpro inh | BJeLR viability | RecA intein inh | Mtb hypoxia rep | PrP 5UTR single
O=C(N/N=C\c1ccc(-c2ccccc2[N+](=O)[O-])o1)C1COc2cc3ccccc3cc2O1 (stereo not given) | -4 | -19 | 5 | -6 | 13 | x | x
CCN1CCN(CCCNC(=O)c2ccc(/C=C3/Sc4ccccc4N(Cc4ccccc4F)C3=O)cc2)CC1 | -14 | -37 | 2 | 12 | 5 | 4 | x
Cc1ccc(-c2cnc(-c3ccncc3)o2)cc1 | 1 | -41 | -3 | 4 | -9 | 11 | x
C/C(=N\Nc1nc(N2CCCCC2)nc(N2CCOCC2)n1)c1ccccc1O | -7 | 81* | 3 | 3 | 1 | x | 11
CCC1(OC(=O)CN)C(=O)OCc2c1cc1n(c2=O)Cc2cc3ccccc3nc2-1 (stereo not given) | x | 83* | -3 | 90* | -40 | 12 | 88*
Cc1c(C(=O)OCc2ccccc2)[nH]c2c1C(=O)CC(c1ccco1)C2 (stereo not given) | x | 62* | 3 | 25 | 3 | x | 87*
CC1CN(C(C)CO)C(=O)c2cccc(NC(=O)Nc3ccc(C(F)(F)F)cc3)c2OC1CN(C)S(=O)(=O)c1ccc(Cl)cc1 (stereo not given) | x | x | x | x | x | 4 | x
CC(=NNC(=O)c1cc(C)oc1C)c1ccc2c(c1)OCO2 | x | x | x | x | x | 1 | x
CCc1c2c(nc3ccc(OC(=O)N4CCC(N5CCCCC5)CC4)cc13)-c1cc3c(c(=O)n1C2)COC(=O)[C@]3(O)CC | -6 | 65* | x | 56* | -95 | 11 | 74*
COc1cc(-c2noc(C)c2/C=C/c2ccc(OC(C)=O)cc2)cc(OC)c1OC | 12 | 64* | -2 | 31 | -2 | x | 85*
CN(CC(=O)Nc1ccc(F)cc1)C(=O)COC(=O)Cc1cccs1 | 10 | -11 | x | 6 | -3 | -8 | x
COc1ccc2c(c1)OCC1C2N2C(=O)CN(Cc3ccccc3)C(=O)[C@@]2(C)C1c1ccccc1 (stereo not given in full) | x | x | x | x | x | -3 | x
NS(=O)(=O)c1ccc(Oc2ccc(S(N)(=O)=O)cc2)cc1 | 5 | -4 | -4 | 2 | -2 | 1 | x
CSc1ccccc1C(=O)Nc1nc2ccccc2[nH]1 | 11 | -91 | -1 | -16 | 3 | -14 | x
COC(=O)C1=C(c2cc3ccccc3o2)CC2CCC1N2C(=O)NCCO (stereo not given) | x | x | x | x | x | 10 | x
O=C(c1ccc2c3c(cccc13)CC2)C1CCCN(Cc2ccc(OCCO)cc2)C1 (stereo not given) | -7 | 87* | -1 | -9 | -2 | -3 | -18
COc1ccccc1NC(=O)c1oc2ccccc2c1NC(=O)c1cc(OC)c(OC)c(OC)c1 | 0 | 56* | -2 | 21 | 2 | -2 | 84*
CCOC(=O)C1CCN(C(=O)C2CCN(c3ncnc4c3nc3n4CCCCC3)CC2)CC1 | 0 | -12 | -3 | -3 | -6 | -10 | x
COc1ccc(C=NNC(=O)c2nc(-c3ccccc3)n(-c3ccccc3)n2)c(O)c1 | x | x | x | x | x | 10 | x
COc1ccc(C2CC(=O)C=C(c3cc(Cl)cc(Cl)c3)C2)cc1 (stereo not given) | x | x | x | x | x | 6 | x
O=C(Nc1cccc(-c2ccc(N3CCCCC3)nn2)c1)C(F)(F)F | 6 | 75* | 3 | 4 | -1 | -5 | 68*
O=C(NC(CSCc1ccccc1)C(=O)NN=Cc1ccc(O)cc1O)c1ccc([N+](=O)[O-])cc1 (stereo not given) | x | x | x | x | x | -2 | x
Clc1ccc(-n2ncc3c(N4CCCCCC4)ncnc32)cc1 | -10 | 79* | 3 | 22 | 3 | 4 | 70*
O=C(CC(c1ccccc1)c1ccccc1O)NCc1ccccc1 (stereo not given) | -3 | -31 | 3 | -4 | 0 | -2 | x
COc1cc(C=Nn2nnnc2N)ccc1OCC(N)=O | x | x | x | x | x | -8 | x
SMILES | PrPC TRFRET | PrP UTR inh | SARS 3CLpro inh | BJeLR viability | RecA intein inh | Mtb hypoxia rep | PrP 5UTR single
Nn1c(SCc2cccc3ccccc23)nnc1-c1n[nH]c2c1CCC2 | 0 | x | x | x | x | x | x
NC(=NOC(=O)CC1CCCCC1)c1cccc([N+](=O)[O-])c1 | x | x | x | x | x | 7 | x
Cc1cccc(N(NC(=O)C(C)(C)O)C(=O)c2ccccc2)c1 | 1 | 67* | 1 | 11 | 1 | x | -30
CN=c1scc(-c2cccs2)n1/N=C/c1ccccc1O | -3 | 94* | 2 | 21 | 2 | x | 90*
CCOC(=O)Cc1csc(N/N=C/c2ccc(Cl)cc2)n1 | 2 | 66* | 3 | -4 | -2 | x | 2
C=C1C(=O)OC2C1C(OC(=O)CC(=O)OC1CC(C)C3C=CC(=O)[C@@]3(C)C3OC(=O)C(=C)C13)CC(C)C1C=CC(=O)[C@]12C (stereo not given in full) | x | x | x | x | x | 21 | x
CC(O)C1C=CC=CC(=O)OC2CC3OC4C5OC5(C)CCC4(COC(=O)C4OC4(C)C(O)CO1)C2(C)C31CO1 (stereo not given) | 90* | 83* | x | x | x | x | 82*
CCOc1ccc(C2=Nn3c(nnc3-c3ccccc3OC)SC2)cc1 | 18 | 69* | 0 | 50 | 8 | 11 | 88*
O=C(Nc1cccnc1)OC1CCCCC1 | 3 | 75* | -4 | 2 | -2 | 13 | -36
O=C1C(Cc2ccccc2)NCCCCC(c2ccc(Cl)cc2)N1Cc1ccc(Cl)cc1 (stereo not given) | x | x | x | x | x | 16 | x
CC(=O)Nc1ccc(N=Nc2ccccc2)cc1 | -15 | -146 | 5 | -14 | 2 | 5 | x
COc1cc(/C=C/CN2CCN(Cc3ccc(C)o3)C(CCO)C2)ccc1O (stereo not given) | -6 | 55* | -3 | 12 | -4 | -7 | u
CN(C)c1ccc(CCc2ccc(N)cc2)cc1 | 13 | 57* | x | -6 | 3 | 14 | 53*
CC[C@@]1(O)C(=O)OCc2c1cc1n(c2=O)Cc2cc3c(NC(=O)CN)cccc3nc2-1 | -3 | 85* | -4 | 93* | -79 | 3 | 70*
O=C(CSc1nnc(-c2ccccc2)o1)Nc1ccccc1F | -3 | 60* | -2 | 46 | 2 | x | 59*
C[C@@H]1O[C@@H](O[C@@H]2C=C3CC[C@@H]4C(CC[C@]5(C)[C@@H](c6ccc(=O)oc6)CC[C@]45O)[C@@]3(C)CC2)[C@H](O)[C@H](O)[C@H]1O (stereo not given in full) | -7 | 94* | x | x | x | x | 90*
C=CCNC(=O)C1CCN(C(=O)c2ccc(-c3ccccc3)cc2)CC1 | -6 | 60* | 4 | 11 | x | -1 | u
N/C(=N\OC(=O)c1ccccc1Cl)c1ccccn1 | 0 | 76* | 0 | 22 | -1 | 0 | 71*
COc1ccccc1-c1nnc2n1N=C(c1ccc(O)c(O)c1)CS2 | x | 61* | 2 | 25 | -7 | 3 | 90*
O=C(NCCCO)c1cc2ccccc2[nH]1 | -8 | -31 | 2 | 7 | 3 | -1 | x
COc1ccc(C2=Nn3c(nnc3-c3ccccc3OC)SC2)cc1OC1CCOC1 (stereo not given) | 12 | 81* | x | x | x | 4 | 83*
